Reference: PubChem BioAssay (NCATS)
Values joined by “and” are separate entries in the source; they are usually repeats but may differ in a detail not shown here. Equal values may be shown once. Results filed as inconclusive are left out. Entries that show only a call come without a potency. Some compounds were tested as several samples or in several runs, with calls that do not always agree. Active and inactive are the calls of the source. Unless noted, the call rests on the fitted dose curve; in most records, active means well fitted curve in the direction sought with a large enough effect; inconclusive means small, poorly fitted or top-dose-only effect, or another doubt; inactive means no such curve, though single readings can be large; an effect the other way counts as inactive or inconclusive.

Experiments:
[1] = biological target: Catechol O-methyltransferase (Homo sapiens) (UniProt P21964); test: Confirmatory Screen for Target Class Profiling of Small Molecule Inhibitors of Methyltransferases (AID 1745852; calls by dose curve; further: potency means the concentration at half of the fitted maximal effect); conditions: MTase-Glo luminescence, SAH detection, recombinant enzyme; measured here: COMT max response; stronger effect = lower value
Catechol O-methyltransferase (Homo sapiens), sequence (P21964 whole entry, looked up): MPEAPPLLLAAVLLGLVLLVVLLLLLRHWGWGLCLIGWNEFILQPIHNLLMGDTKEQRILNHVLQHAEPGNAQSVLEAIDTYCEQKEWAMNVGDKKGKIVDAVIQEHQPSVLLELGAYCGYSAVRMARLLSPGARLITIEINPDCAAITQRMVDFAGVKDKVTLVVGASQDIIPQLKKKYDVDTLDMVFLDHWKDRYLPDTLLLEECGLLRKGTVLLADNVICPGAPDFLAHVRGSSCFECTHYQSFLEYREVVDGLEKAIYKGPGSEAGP

[2] = biological target: Guanidinoacetate N-methyltransferase (Homo sapiens) (UniProt Q14353); test: as above; conditions: MTase-Glo luminescence, SAH detection, recombinant enzyme; activity change, negative = inhibition: at 57.3 µM (top of the series) unless noted; series mostly up to 57.3 µM
[3] = biological target: Nicotinamide N-methyltransferase (Homo sapiens) (UniProt P40261); test: as above; conditions: MTase-Glo luminescence, SAH detection, recombinant enzyme; measured here: NNMT max response; stronger effect = lower value
Nicotinamide N-methyltransferase (Homo sapiens), sequence (P40261 whole entry, looked up): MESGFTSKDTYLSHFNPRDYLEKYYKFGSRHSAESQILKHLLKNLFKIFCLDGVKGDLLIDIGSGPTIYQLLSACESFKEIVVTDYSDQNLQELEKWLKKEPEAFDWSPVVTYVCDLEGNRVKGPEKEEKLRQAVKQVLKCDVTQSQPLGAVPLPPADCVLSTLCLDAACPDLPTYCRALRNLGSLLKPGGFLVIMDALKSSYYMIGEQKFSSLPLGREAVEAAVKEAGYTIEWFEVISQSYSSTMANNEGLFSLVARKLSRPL

[4] = biological target: Phenylethanolamine N-methyltransferase (Homo sapiens) (UniProt P11086); test: as above; conditions: MTase-Glo luminescence, SAH detection, recombinant enzyme; measured here: PNMT max response; stronger effect = lower value
Phenylethanolamine N-methyltransferase (Homo sapiens), sequence (P11086 whole entry, looked up): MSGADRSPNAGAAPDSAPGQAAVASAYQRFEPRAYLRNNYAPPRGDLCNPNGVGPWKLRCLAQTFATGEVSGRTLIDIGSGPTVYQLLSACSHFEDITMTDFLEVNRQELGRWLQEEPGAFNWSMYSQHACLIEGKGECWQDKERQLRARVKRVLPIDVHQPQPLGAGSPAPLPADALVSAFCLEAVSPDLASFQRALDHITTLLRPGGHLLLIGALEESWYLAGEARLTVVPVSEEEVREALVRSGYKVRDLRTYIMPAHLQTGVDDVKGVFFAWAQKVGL

[5] = biological target: Glutathione peroxidase 1 (Homo sapiens) (UniProt P07203); test: Primary qHTS Assay for Inhibitors of Recombinant Selenoprotein Glutathione Peroxidase 1 (GPX1) (AID 1845191); conditions: recombinant GPX1, GR-coupled NADPH fluorescence, 15 min; series mostly up to 48.8 µM; further: nearly all actives have a fitted effect of over 65% in size
Glutathione peroxidase 1 (Homo sapiens), sequence (P07203 whole entry, looked up): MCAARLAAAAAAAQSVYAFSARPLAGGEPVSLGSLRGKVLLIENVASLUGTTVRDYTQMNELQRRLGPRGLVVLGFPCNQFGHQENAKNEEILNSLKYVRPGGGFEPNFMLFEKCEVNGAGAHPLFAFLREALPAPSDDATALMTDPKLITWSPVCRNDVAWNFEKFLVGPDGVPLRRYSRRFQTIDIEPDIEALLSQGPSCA
Method in brief: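 NADPH consumption tracked by fluorescence at 340/450 nm between t=0 and t=15 min, room temperature. Final mix: 10 nM GPX1, 100 nM glutathione reductase, 1 mM GSH, 0.5 mM NADPH, 0.5 mM cumene hydroperoxide, 0.01% BSA; 30 min compound–enzyme preincubation.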

[6] = biological target: Phospholipid hydroperoxide glutathione peroxidase GPX4 (Homo sapiens) (UniProt P36969); test: Primary qHTS Assay for Inhibitors of Recombinant Selenoprotein Glutathione Peroxidase 4 (GPX4) (AID 1845192); conditions: recombinant GPX4, GR-coupled NADPH fluorescence, 15 min; series mostly up to 50 µM; further: nearly all actives have a fitted effect of over 65% in size; further: potency means the concentration at half of the fitted maximal effect
Phospholipid hydroperoxide glutathione peroxidase GPX4 (Homo sapiens), sequence (P36969 whole entry, looked up): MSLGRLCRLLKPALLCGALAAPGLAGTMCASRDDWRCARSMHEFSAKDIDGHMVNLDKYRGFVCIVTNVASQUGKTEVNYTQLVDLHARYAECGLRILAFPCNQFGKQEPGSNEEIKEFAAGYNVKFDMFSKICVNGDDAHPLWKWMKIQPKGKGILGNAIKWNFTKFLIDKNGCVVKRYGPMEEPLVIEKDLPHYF
Method in brief: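 NADPH consumption followed by fluorescence at 340/450 nm, t=0 and after 15 min at room temperature. Reaction started with cumene hydroperoxide (0.5 mM final) after 30 min compound–GPX4 preincubation; final 200 nM GPX4, 100 nM GR, 1 mM GSH, 0.5 mM NADPH.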

[7] = biological target: Luciferin 4-monooxygenase (Photinus pyralis) (UniProt P08659); test: Primary firefly luciferase (FLuc) qHTS assay for identification of artifact compounds. (AID 1845220); conditions: purified firefly luciferase, luminescence, 5 min; series mostly up to 54.1 µM; further: nearly all actives have a fitted effect of over 60% in size
Method in brief: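 FLuc 10 nM; luciferin 10 uM; ATP 10 uM; Tris-acetate pH 7.6, Mg-acetate 10 mM; 15 min RT preincubation; 5 min reaction; luminescence.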

[8] = Primary fluorescence-based thiol-reactive (MSTI) qHTS assay for identification of artifact compounds. (AID 1845221); conditions: MSTI thiol-reactivity probe, 1 h; series mostly up to 53.8 µM; further: nearly all actives have a fitted effect of over 65% in size; further: potency means the concentration at half of the fitted maximal effect
Method in brief: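 First, 4 uM MSTI in 2% DMSO/PBS pH 7.4 was dispensed; next, compounds were added; then plates sat 1 h at room temperature without light. Finally, emission at 598 nm was recorded.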

[9] = tested on: Nanoluciferase (engineered Oplophorus gracilirostris luciferase); test: Primary Nanoluciferase (NLuc) qHTS assay for identification of artifact compounds. (AID 1845222); conditions: NLuc-conditioned medium, Nano-Glo luminescence, 5 min; series mostly up to 54.1 µM;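 further: NLuc secreted into diluted conditioned medium of S16 cells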
Method in brief: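 NLuc from S16 cell medium (1:55) plus test compounds, 15 min, room temperature. Luminescence after Nano-Glo (1:100) addition, 5 min.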

[10] = Primary redox qHTS assay for identification of artifact compounds. (AID 1845223); conditions: Amplex Red/HRP redox cycling with DTT, fluorescence; series mostly up to 53.8 µM
Method in brief: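 Redox-cycling detection via DTT (250 uM final) oxidation coupled to Amplex Red (25 uM)/HRP (250 mU/mL) in HBSS. 15 min preincubation plus 30 min after DTT, room temperature. Ex/Em 525/598 nm; 4-parameter Hill fit against DMSO and 10 uM DA3003.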

[11] = biological target: Rap guanine nucleotide exchange factor 3 (Homo sapiens) (UniProt O95398); test: Counterscreen qHTS for agonist of cAMP-regulated guanine nucleotide exchange factor 3 (EPAC1) (AID 1645889); conditions: EPAC1 Rap1B-BODIPY-GDP exchange, fluorescence; series mostly up to 154 µM; further: nearly all actives have a fitted effect of over 40% in size
Method in brief: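 Rap1B-BODIPY-GDP 250 nM + GDP 50 uM; cpds 7-pt, final 9.74 nM–152 uM (activator mode) or from 7.32 nM upwards (inhibitor mode); RT; FI 480/540 nm at 5 and 30 min, then ± cAMP, reread.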

SMILES | activity [1] [%] | activity change, negative = inhibition [2] | activity [3] [%] | activity [4] [%] | Potency [5] | Potency [6] | Potency [7] | Potency [8] | Potency [9] | Potency [2] | Potency [10] | outcome [11]
Cc1c[nH]c2ncnc(N3CCC(CN)(C(=O)Nc4cccc(OC(=O)N(C)C)c4)CC3)c12 | -12.7 | -4.87% [at 114 µM] | -59.8 | -19.2 | inactive | inactive | inactive | inactive | inactive | – | – | –
N#Cc1ccc(COC[C@H]2O[C@@H](n3c(NCc4ccc(Cl)c(Cl)c4)nc4c(N)ncnc43)[C@H](O)[C@@H]2O)cc1 | -4.68 | – | -79.6 | -74.2 | inactive | inactive | inactive | inactive | inactive | 23.5 µM (active) | inactive | –
C=CC(=O)Nc1ccc2ncnc(Nc3cccc(Br)c3)c2c1 | -59.2 | – | -38.9 | -49.9 | inactive | inactive | inactive | inactive | inactive | 19.2 µM (active) | inactive | –
Clc1ccc(Cn2c(Cc3ccccc3)nc3ccccc32)cc1 | -6.59 | -6.78% | -51 | -7.3 | inactive | inactive | inactive | inactive | inactive | – | inactive | –
COc1ccc(NC(=O)c2ccc(-c3ccc(C(=N)N)cc3C)cc2)cc1N1CCN(C)CC1 | -5.44 | 2.76% | -3.54 | -6.51 | inactive | inactive | inactive | inactive | inactive | – | – | –
Cc1[nH]c(/C=C2\C(=O)Nc3ccc(S(=O)(=O)N(C)c4cccc(Cl)c4)cc32)c(C)c1C(=O)N1CCN(C)CC1 | -10.8 | -2.8% | -49.1 | -9.35 | inactive | inactive | inactive | – | – | – | – | –
Cc1cc(C)cc(-c2cnc3cc(Cl)c(-c4cccc(O)c4)cc3c2OCCCN)c1 | -38.4 | – | -83.8 | -37.3 | inactive | inactive | inactive | inactive | inactive | 42.9 µM (active) | inactive | –
C=CC(=O)Nc1cccc(Nc2nc(Nc3ccc(OCCOC)cc3)ncc2F)c1 | -40.1 | – | -65.2 | -40.1 | inactive | inactive | inactive | 4.74 µM (active) | inactive | 27.1 µM (active) | – | –
C=C1C(=O)O[C@@H]2C=C(COC(C)=O)CC/C=C(\CO)CC[C@@H]12 | -83.7 | 2.22% | 2.08 | 0.0072 | inactive | inactive | inactive | inactive | inactive | – | inactive | –
CCNC(=O)C#Cc1ccc2c(C(=Nc3ccc(CN(C)C)cc3)c3ccccc3)c(O)[nH]c2c1 | -20.9 | -11.9% [at 29.8 µM] | -31 | -19.5 | inactive | inactive | inactive | inactive | inactive | – | – | –
Cc1nnc(C[C@@H]2C=C(c3ccc(Cl)cc3)c3ccccc3-n3c(C)nnc32)o1 | -1.31 | – | -21 | 3.69 | inactive | inactive | inactive | inactive | inactive | inactive | – | –
Nc1nc(NC2CC2)cc(-c2cccc(Cl)c2Cl)n1 | -8.02 | -4.54% | -52.3 | -7.75 | inactive | inactive | inactive | inactive | inactive | – | inactive | –
CC(C)(C)Sc1c(CC(C)(C)C(=O)O)n(Cc2ccc(Cl)cc2)c2ccc(OCc3ccc4ccccc4n3)cc12 | 1.57 | – | -17.1 | -5.18 | inactive | inactive and 8.06 µM (active) | inactive | inactive | inactive | inactive | inactive | –
CCOC(=O)N1CCC(CN(Cc2ccc(Cl)cc2)Cc2ccc([N+](=O)[O-])s2)C1 (centres undefined) | -21.2 | 1.91% | -5.08 | -5.01 | inactive | inactive | inactive | 13.4 µM (active) | inactive | – | – | –
C[C@]12CC[C@@H]3c4ccc(OS(=O)(=O)O)cc4CC[C@H]3[C@@H]1CCC2=O | – | – | – | – | – | – | – | – | – | – | – | inactive
C[C@]12CC[C@@H]3c4ccc(O)c(O)c4CC[C@H]3[C@@H]1CCC2=O | -61.7 | -3.15% | -14.2 | -20.6 | inactive | inactive | inactive | 0.947 µM (active) | inactive | – | – | –
COC(=O)CC1OC(C)C2=C(O)c3c(O)cccc3C(=O)C23OC13 (centres undefined) | -4.94 | -3.96% | -0.835 | -0.505 | inactive | inactive | inactive | 3.29 µM (active) | inactive | – | – | –
Nc1ncnc2c1c(-c1ccc(Oc3ccccc3)cc1)nn2[C@@H]1CCCNC1 | -13.8 | -5.27% | -54 | -19 | inactive | inactive | inactive | inactive | inactive | – | – | –
Cc1sc2c(c1C)C(c1ccc(Cl)cc1)=N[C@H](CC(=O)NCCCCNC(=O)COc1cccc3c1C(=O)N([C@H]1CCC(=O)NC1=O)C3=O)c1nnc(C)n1-2 | -0.126 | 0% | -57.3 | 3.3 | inactive | inactive | inactive | inactive | inactive | – | inactive | –
NC(N)=NC(=O)c1cnn(-c2cccc3ncccc23)c1C1CC1 | -9.86 | -8.74% | -53.6 | -5.56 | inactive | inactive | inactive | inactive | inactive | – | inactive | –
COc1c2c(c(C)c3c1C(=O)OC3)O[C@@]1(C)C[C@@H](OC(C)=O)[C@]34O[C@](OC)(CC[C@]3(C)[C@H]1C2)OC4(C)C | -8.48 | 2.06% [at 29.8 µM] | -50.2 | -7.63 | inactive | inactive | inactive | inactive | inactive | – | inactive | –
